Assay results: the supplement of paper PMC13380429
Unmarked numbers belong to inactive results.

Tested on: Vero E6 infected with SARS-CoV-2
Test: inhibition of SARS-CoV-2 cytopathic effect; higher = more antiviral protection, active = above 15
Conditions: 48 h

SMILES | inhibition of SARS-CoV-2 cytopathic effect (1 nM) | inhibition of SARS-CoV-2 cytopathic effect (8.33 nM) | inhibition of SARS-CoV-2 cytopathic effect (100 nM) | inhibition of SARS-CoV-2 cytopathic effect (833.33 nM) | inhibition of SARS-CoV-2 cytopathic effect (10000 nM)
CN[C@H](CC(C)C)C(=O)N[C@H]1C(=O)N[C@@H](CC(N)=O)C(=O)N[C@H]2C(=O)N[C@H]3C(=O)N[C@H](C(=O)N[C@H](C(=O)O)c4cc(O)cc(O)c4-c4cc3ccc4O)[C@H](O[C@H]3C[C@](C)(N)[C@@H](O)[C@H](C)O3)c3ccc(c(Cl)c3)Oc3cc2cc(c3O[C@@H]2O[C@H](CO)[C@@H](O)[C@H](O)[C@H]2O[C@H]2C[C@](C)(NCc3ccc(-c4ccc(Cl)cc4)cc3)[C@@H](O)[C@H](C)O2)Oc2ccc(cc2Cl)[C@H]1O [oritavancin] | 2.97% | 3.58% | -0.56% | 0.82% | 0.93%
CC(C)(C)[C@]1(O)CCN2C[C@H]3c4ccccc4CCc4cccc(c43)[C@@H]2C1 [butaclamol] | 1.69% | 1.31% | 0.21% | 1.72% | -3.01%
COc1cc2c(cc1OC)[C@@]13CCN4CC5=CCO[C@H]6CC(=O)N2[C@H]1[C@H]6[C@H]5C[C@H]43 [brucine] | 7.12% | 1.25% | 3.51% | 2.71% | 0.47%
Cc1nc(Nc2cnn(C3CCNCC3)c2)nc2c1N(C)C(=O)c1cc3ccccc3cc1N2C | 2.64% | -1.33% | -2.15% | 1.63% | 48.4% (active)
CC(C)[C@H](N)C(=O)OCCOCn1cnc2c(=O)nc(N)[nH]c21 [valaciclovir] | 0.01% | 0.27% | 1.58% | 0.1% | -2.93%
COc1ccc(-c2cc(=O)c3c(OC)c(OC)c(OC)c(OC)c3o2)cc1 [tangeritin] | 2.13% | 0.56% | -0.23% | 0.3% | -0.52%
CCCCN(CCCC)CCCOC(=O)c1ccc(N)cc1 [butacaine] | 1.8% | 5.07% | 2.1% | -1.71% | -2.04%
C=C(NC(=O)C(=C)NC(=O)c1csc(C2=N[C@@H]3c4csc(n4)[C@H]4NC(=O)c5csc(n5)[C@H]([C@](C)(O)[C@@H](C)O)NC(=O)[C@H]5CSC(=N5)/C(=C/C)NC(=O)[C@H]([C@@H](C)O)NC(=O)c5csc(n5)[C@]3(CC2)NC(=O)[C@H](C)NC(=O)C(=C)NC(=O)[C@H](C)NC(=O)[C@H]([C@@H](C)CC)N[C@@H]2C=Cc3c([C@H](C)O)cc(nc3[C@H]2O)C(=O)O[C@@H]4C)n1)C(N)=O [thiostrepton] | -2.64% | -1.12% | -4.03% | 1.58% | 7.51%
CN1CCN(C(=O)O[C@H]2c3nccnc3C(=O)N2c2ccc(Cl)cn2)CC1 | 0.72% | 1.71% | 2.86% | 2.34% | 0.85%
COc1cc2c(Nc3ccc(NC(=O)c4ccccc4)cc3)ncnc2cc1OCCCN1CCOCC1 | -0.39% | 0.92% | -0.95% | 0.98% | 0.98%
OC[C@@H](O)[C@@H](O[C@@H]1O[C@H](CO)[C@H](O)[C@H](O)[C@H]1O)[C@H](O)[C@@H](O)CO | -1.07% | 0.84% | 0.06% | 0.18% | -0.36%
CN(C)c1ccccc1CN1CCCN(Cc2ccccc2N(C)C)C1c1ccncc1 | 0.09% | 1.84% | 0.14% | 0.48% | 21% (active)
O=C1O[C@H]([C@@H](O)CO)C([O-])=C1O.[Na+] [sodium-ascorbate] | -1.43% | 0.79% | 0.39% | 1.19% | 2.74%
Cc1[nH]cnc1-c1ccc(Cl)cc1 [lofemizole] | -0.61% | -0.4% | 150% (active) | 0.04% | -0.36%
CN1[C@@H]2C[C@@H](O)C[C@H]1[C@@H]1O[C@@H]12 [scopine] | -0.81% | -0.43% | -0.08% | 1.5% | -0.8%
N[C@@H](C(=O)N[C@@H]1C(=O)N2C(C(=O)O)=C(Cl)CC[C@H]12)c1ccccc1 [loracarbef] | 7.18% | 4.02% | 2.95% | 1.17% | 5.45%
Cc1cccc(N(C)C(=S)Oc2ccc3ccccc3c2)c1 [tolnaftate] | -0.91% | 0.08% | -1.72% | 1.03% | 3.31%

SMILES | inhibition of SARS-CoV-2 cytopathic effect (1 nM) | inhibition of SARS-CoV-2 cytopathic effect (8.33 nM) | inhibition of SARS-CoV-2 cytopathic effect (100 nM) | inhibition of SARS-CoV-2 cytopathic effect (833.33 nM) | inhibition of SARS-CoV-2 cytopathic effect (10000 nM)
NCC[C@H](O)C(=O)N[C@@H]1C[C@H](N)[C@@H](O[C@H]2O[C@H](CN)[C@@H](O)[C@H](O)[C@H]2O)[C@H](O)[C@H]1O[C@H]1O[C@H](CO)[C@@H](O)[C@H](N)[C@H]1O [amikacin] | -1.45% | 0.75% | 0.51% | 2.36% | -0.28%
CC(=O)OCC(=O)[C@@]12N=C(C)O[C@@H]1C[C@H]1[C@@H]3CCC4=CC(=O)C=C[C@]4(C)[C@H]3[C@@H](O)C[C@@]12C [Deflazacort (Calcort)] | 2.25% | -0.15% | -11.5% | 2.17% | 0.96%
CCC1(c2ccccc2)C(=O)N(COC)C(=O)N(COC)C1=O [eterobarb] | -0.71% | 0.82% | -1.29% | -0.57% | 0.84%
CC(C)(C)c1cc(C=C(C#N)C#N)cc(C(C)(C)C)c1O [tyrphostin-A9] | 1.9% | 1.44% | 4.1% | 8.55% | 6.42%
CC1(C)[C@H]2CC[C@]1(C)[C@@H](O)[C@H]2O [cis-exo-camphanediol-2,3] | 1.51% | 2.75% | 4.45% | 5.23% | 0.605%
O=C1CCC(N2C(=O)c3ccccc3C2=O)C(=O)N1 (stereo not given) [thalidomide] | 5.17% | -1.38% | -2.47% | -1.68% | -4.45%
CC1(C)[C@@H](O)CC[C@]2(C)[C@H]3C(=O)C=C4[C@@H]5C[C@@](C)(C(=O)O)CC[C@]5(C)CC[C@@]4(C)[C@]3(C)CC[C@@H]12 [enoxolone] | -3.08% | -3.58% | -1.05% | 2.65% | -0.55%
COc1cc(-c2ncn(/C=C\C(=O)OC(C)C)n2)cc(C(F)(F)F)c1 | -1.83% | -2.94% | -8.02% | -12.1% | -11.7%
C[C@H](NC(=O)/C(C#N)=C/c1cccc(Br)n1)c1ccccc1 | -2.07% | -1.75% | -2.65% | 5.36% | -4.77%
OC(CCN1CCCCC1)(c1ccccc1)C1CC2C=CC1C2 (stereo not given) [biperiden] | 0.1% | -0.07% | 0.23% | -2.88% | -2%
O=C(O)Cc1ccc(CCNS(=O)(=O)c2ccc(Cl)cc2)cc1 [daltroban] | -0.21% | 3.04% | -1.18% | -0.76% | 1.78%
Cc1ccc2nc(NCCN)c3ncc(C)n3c2c1 | -1.03% | -0.71% | -2.54% | 0.69% | -11.4%
C#CCC(Cc1cnc2nc(N)nc(N)c2n1)c1ccc(C(=O)N[C@@H](CCC(=O)O)C(=O)O)cc1 (stereo not given in full) [pralatrexate] | 1.9% | -0.71% | -3.9% | -4.99% | -6.91%
CCOc1ccc2ccccc2c1C(=O)N[C@@H]1C(=O)N2[C@@H]1SC(C)(C)[C@@H]2C(=O)O [nafcillin] | -2.44% | 1.27% | -1.26% | -1.73% | -0.95%
Cc1ncc([N+](=O)[O-])n1CCO [metronidazole] | 1.71% | -0.45% | 1.81% | 0.19% | -1.16%
OC[C@H]1O[C@@H](O[C@@H]2[C@H](O)[C@@H](O)[C@H](O[C@H]3[C@H](O)[C@@H](O)C(O)O[C@@H]3CO)O[C@@H]2CO)[C@H](O)[C@@H](O)[C@H]1O (stereo not given in full) [4-galactosyllactose] | -1.88% | -2.42% | 1.58% | 0.18% | -0.03%
COc1ccccc1C1(O)CCN(CCCn2c3ccccc3c3ccccc32)CC1 | 0.73% | 1.45% | 2.5% | 1.69% | 42.4% (active)
